Results published in PubChem BioAssay AID1345082 (National Center for Advancing Translational Sciences (NCATS), 2018).
Hit rate of the full screen: of about 94,000 compounds, about 4,000 (4.3%) were called active. Inconclusive results (about 29%) are left out. Only a selection was taken, and actives are over-represented in it overall. A number with no mark means an inactive call. Calls come from the whole dose curve; as a rule, active = well fitted inhibition curve with a large enough effect; inconclusive = small, poorly fitted or top-dose-only effect; inactive = no such curve, though single readings can be large or run the other way.

Assay: Cytotoxic Profiling in NIH 3T3 Cell Line of Diverse Libraries Using Quantitative High-Throughput Screening; note: nearly all actives have a fitted effect of over 55% in size
Conditions: NIH 3T3 viability, CellTiter-Glo ATP luminescence, 48-72 h; series mostly up to 96.7 µM; activity change, negative = cytotoxicity: at the top concentration
Outline: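 ATP-dependent luminescence (CellTiter-Glo) served as the viability signal for NIH 3T3 cells treated with compound for 48 or 72 hr at 37 °C.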
% is set by controls: 0 for no effect and ±100 for the full control effect; potency is the fitted concentration of half-maximal effect.

Compound | activity change, negative = cytotoxicity | Potency | outcome
CCn1cnnc1CC1CCN(C(=O)C2CCN(Cc3nc(-c4cccc(C)c4)oc3C)CC2)CC1 | -19% |  | 
COc1ccc(CCc2nc(NC(=O)Cn3nc4c(cc3=O)CCCCC4)n[nH]2)cc1 | -23.8% |  | 
Cc1noc(C)c1S(=O)(=O)N1CCC2(CC1)CN(c1ccccc1)C2=O | -6.57% |  | 
COc1cccc(CN2CCN(C(=O)c3cnc4ccccn4c3=O)CC2=O)c1 | -20.9% |  | 
CC(=O)N1CCN(c2cc(-c3noc([C@@H]4CCCN4C4CCC4)n3)ccn2)CC1 | -7.66% [at 138 µM] |  | 
Cn1ncc2c(C(=O)N3CCC(c4ccccc4)CC3)cc(-c3ccc(F)cc3)nc21 |  | 39.8 µM (active) | 
CNC(=O)c1cn2c(n1)CN(C(C)=O)CC2 |  |  | inactive [at 174 µM]
Cc1ccc(OCc2nc(C3CCN(C(=O)c4noc(C)c4CN4CCCCC4)CC3)no2)cc1 |  | 31.6 µM (active) | 
C=CCN(C)C(=O)[C@@H](C)C1CC[C@@]2(C)Cc3sc(Nc4c(Cl)cccc4Cl)nc3[C@@H](C)[C@@H]2[C@H]1O (some centres undefined) |  | 44.7 µM (active) | 
O=C(NCc1ccncc1)c1csc(N2CCN(c3ccccc3F)CC2)n1 | -23.9% |  | 
CNC(=O)C1CCN(c2nccc(Nc3ccccc3F)n2)CC1 | -43.4% [at 138 µM] |  | 
CCN(CC)C(=O)[C@@H](C)C1CC[C@@]2(C)Cc3sc(N)nc3[C@@H](C)[C@@H]2[C@H]1O (some centres undefined) | -15.1% [at 174 µM] |  | 
CC(C)NC(=O)NC[C@H]1O[C@@H]2C[C@@H](CC(=O)NCc3nccn3C)O[C@@H]2[C@@H]1O | -20.6% [at 174 µM] |  | 
CC(C)(C)c1nc(C(=O)N2CCOCC2)n2ccccc12 |  |  | inactive
CCn1ccc(C(=O)N2C[C@@H]3CCCN4CCC[C@@H]([C@H]34)[C@H]2CCCC(=O)Nc2ccccc2)n1 | 1.62% |  | 
C[S+](=O)([O-])c1cccc(-c2ncc3c(n2)OCCN(Cc2ccc(F)cc2F)C3=O)c1 |  | 28.2 µM (active) | 
Cc1ccc2c(n1)N(C)[C@H](CO)CCN(Cc1ccccc1C)C2 | -20.4% [at 174 µM] |  | 
CCC1CN(Cc2cn(-c3ccccc3)nc2-c2ccc(OC)cc2F)CCO1 (centres undefined) | -4.55% |  | 
Cc1ccc(CN2CCC3(Cc4ccccc4CNC3=O)C2)cc1 (centres undefined) |  |  | inactive
CC(C)C(=O)N1CCOc2ccc(CN3CCc4ccccc4C3)cc2C1 |  |  | inactive
Cc1noc(C)c1CC(=O)NCC12CCC=C1N(Cc1ccccc1)C(=O)CC2 (centres undefined) | -15% |  | 
O=C(CCc1nnn2c1CN(C(=O)NCCc1ccccc1)CC2)NC1CC1 | 1.43% |  | 
C=CCN(C)C(=O)C[C@@H]1c2nc(NC(=O)c3ccc(C(C)(C)C)cc3)sc2C[C@@H]2[C@](C)(CO)[C@H](O)CC[C@]21C |  | 28.2 µM (active) | 
c1cc(-c2ccc3c(c2)OCCCO3)n2ncnc2n1 |  |  | inactive
Cn1cnc(S(=O)(=O)N2CCC(c3noc(-c4ccccc4)n3)C2)c1 (centres undefined) | -21.7% |  | 

Compound | activity change, negative = cytotoxicity | Potency | outcome
CS(=O)(=O)N1Cc2ccccc2CC2(CCN(Cc3ccncc3)C2)C1 (centres undefined) | -28.9% |  | 
Cc1oc(-c2cccs2)nc1CN1CCOC(Cc2ccccc2)C1 (centres undefined) | -23.1% |  | 
COc1ccc(-c2cccc(C(=O)N3CCN(C(=O)Cc4cccc(Cl)c4)CC3)c2)nn1 | -25.1% |  | 
Cc1cc(=O)n(CC(=O)NCCc2ccc(Cl)cc2)c(N2CCc3ccccc3C2)n1 |  | 25.1 µM (active) | 
CC(C)CNc1ncnc2c1CN(C1CCC1)C(=O)CN2C | -28.4% |  | 
COc1ccc(S(=O)(=O)N2CCCC(Cn3cnc4cccnc43)C2)cc1 (centres undefined) | -22.5% |  | 
O=C(c1ccc(F)c(F)c1)N1CCN(C2CCN(CCc3ccccc3)C2=O)CC1 (centres undefined) | -8.32% |  | 
Cc1ccc(NS(=O)(=O)c2ccccc2)c(=O)n1CC(=O)N(C)Cc1ccccc1 | -14.6% |  | 
CC1=C[C@@H](CNC(=O)NC(C)C)[C@H](C(C)C)C[C@H]1Cc1nnc(-c2ccncc2)o1 |  | 56.2 µM (active) | 
COCc1nc(CCNC(=O)Cc2c(C)noc2C)no1 | -2.43% |  | 
COc1ccc(-c2noc(-c3nnn4c3COC(c3ccc(F)cc3)C4)n2)cc1 (centres undefined) | -4.85% |  | 
O=C1CC2(CCN(C(=O)C3CCN(C(=O)c4ccccc4Cl)CC3)CC2)Oc2ccccc2N1 | -8.99% |  | 
Fc1cccc(-c2ncc[nH]2)c1 | -21.4% [at 230 µM] |  | 
COc1ccc(C(=O)N2C[C@@H](CO)[C@H](c3ccncc3)C2)cc1F | -8.96% |  | 
COc1ccc(N2CCN(C3CCCN(CC(=O)N(C)C(C)C)C3)CC2)cc1 (centres undefined) | -1.05% |  | 
COc1ccc(C(=O)N2CCC(CCn3c(C)cnc3C3CC3)CC2)cc1 |  |  | inactive
Cc1ccc(C(=O)N2CCC(c3n[nH]c(=O)n3Cc3ccc(F)cc3)CC2)cc1 | -16.8% |  | 
O=C1CCN([C@@H]2CCC[C@H]2O)c2cc3c(cc2CN1Cc1ccccc1)OCO3 | -22.9% |  | 
COc1ccc(C(=O)N2CCCN(C(=O)C3CC3)C(c3ccccc3)CC(=O)NCC2)cn1 (centres undefined) | -7.53% |  | 
O=c1c2c(n(Cc3ccccc3)n1-c1ccccc1)CN(Cc1ccn[nH]1)CC2 |  | 89.1 µM (active) | 
Cc1cc(C(=O)N2CCCC(Cc3noc(-c4cccnc4)n3)C2)nn1C (centres undefined) | -1.02% |  | 
Cc1ccc(S(=O)(=O)Nc2ccc(C)n(CC(=O)NCc3cccc(F)c3)c2=O)cc1 | 0.908% |  | 
CC(C)CCN1CCC2(C1)C(=NC1CCCCC1)NC(=O)N2c1cc(F)cc(F)c1 (centres undefined) |  | 35.5 µM (active) | 
Cc1ccc(OCc2nc(C3CCN(C(=O)c4c5c(nc6ccccc46)CCCC5)CC3)no2)cc1 |  |  | inactive
